The source made the active and inactive calls. Unless noted, the rule behind the calls is not given here.
Legend:
[1] = HepG2 liver cancer cell viability effects, profiling panel, resazurin fluorescence, 24 h, PK04 Diversity Set (AID 1172); details: higher = more signal
[2] = basal S. cerevisiae growth modulation, no modifier, primary screen, OD600, strain BY4716, 24 h, basal condition (AID 1173); details: OD600, 24 h, higher = more signal, called active from +8 up or from −8 down
[3] = MM1S myeloma cell viability, profiling panel, resazurin fluorescence, basal, 24 h, PK04 Diversity Set (AID 1174); details: higher = more signal, called active from +8 up or from −8 down;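 note: MM1S multiple myeloma cell line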
[4] = molecular target: Dihydroorotate dehydrogenase (quinone), mitochondrial (Plasmodium falciparum (isolate 3D7)) (UniProt Q08210); assay: PfDHODH enzyme inhibitors, primary screen, biochemical, C-terminal His tag, absorbance 600 nm (AID 1175); details: DCIP absorbance 600 nm, higher = more signal, called active from +8 up or from −8 down;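 note: recombinant parasite enzyme with a five histidine tag at its C terminus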
[5] = P. aeruginosa biofilm formation inhibitors, primary screen, strain PAO1, LB-PBS medium, absorbance 600 nm (AID 1176); details: P. aeruginosa PAO1 growth/biofilm, A600, 12 h; higher = more signal
[6] = S. cerevisiae RM11-1a growth modifiers, primary screen, strain RM11-1a, OD600, basal, 24 h (AID 1177); details: OD600, 24 h, higher = more signal, called active from +8 up or from −8 down;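 note: cultures grown under basal conditions with no added stressor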
[7] = E. coli acrAB mutant growth effects, primary screen, E. coli filamentation inducers, strain DRC39, OD650, 24 h (AID 1178); details: higher = more signal, called active from +8 up or from −8 down;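 note: growth measured as culture turbidity by optical density at 650 nm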
[8] = E. coli acrAB mutant growth effects, primary screen, E. coli filamentation inducers, strain DRC39, OD650, 48 h (AID 1179);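 note: screen aims at cell division blockers that make cells filament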; details: E. coli DRC39 delta-acrAB growth, higher = more signal, called active from +8 up or from −8 down
[9] = RPMI8226 myeloma cell viability, profiling panel, resazurin fluorescence, basal, 24 h, PK04 Diversity Set (AID 1180); details: higher = more signal;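 note: RPMI8826 multiple myeloma cell line at 5000 cells per well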
[10] = molecular target: E3 ubiquitin-protein ligase XIAP (Homo sapiens) (UniProt P98170); assay: XIAP binders, primary screen, biophysical, small-molecule microarray, fluorescence 635 nm (AID 1181); details: small-molecule microarray binding, higher = more signal;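 note: score merges 667 nm emission and signal to noise over triplicate slides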
[11] = test system: XIP peptide (Xip251-270) binding; assay: small-molecule binders of XIP peptide, primary screen, biochemical, small-molecule microarray, fluorescence 635/667 nm, 0.1 µg/mL protein (AID 1182); details: fluorescent protein binding, 635 nm, higher = more signal, called active from +8 up or from −8 down
[12] = test system: XIP peptide (Xip251-270); assay: small-molecule binders of XIP peptide, primary screen, biochemical, small-molecule microarray, fluorescence 635/667 nm, 0.5 µg/mL protein (AID 1183); details: small-molecule microarray binding, fluorescence 635 nm; higher = more signal
[13] = Plasmodium falciparum growth inhibition, primary screen, strain 3D7, DAPI fluorescence, 100 nL (AID 1184);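 note: parasites grown inside human red blood cells in medium with human serum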; details: P. falciparum 3D7 growth, 3 d, higher = more signal
[14] = molecular target: Homeobox protein Hox-A13 (Mus musculus) (UniProt Q62424); assay: inhibitors of HoxA13-DNA binding, primary screen, biochemical, fluorescence polarization, labeled oligonucleotide (AID 1185); details: 15 min, higher = more signal, called active from +8 up or from −8 down
[15] = inhibitors of hydroxyurea-induced Chk1 phosphorylation, primary screen, imaging, HeLa, phospho-Chk1 antibody, percent positive cells (AID 1186); details: hydroxyurea-induced phospho-Chk1 immunofluorescence imaging, higher = more signal
[16] = inhibitors of hydroxyurea-induced Chk1 phosphorylation, primary screen, imaging, HeLa, phospho-Chk1 nuclear intensity (AID 1187); details: hydroxyurea-induced phospho-Chk1 immunofluorescence imaging, higher = more signal

Homeobox protein Hox-A13 (Mus musculus), sequence (Q62424 whole entry, looked up): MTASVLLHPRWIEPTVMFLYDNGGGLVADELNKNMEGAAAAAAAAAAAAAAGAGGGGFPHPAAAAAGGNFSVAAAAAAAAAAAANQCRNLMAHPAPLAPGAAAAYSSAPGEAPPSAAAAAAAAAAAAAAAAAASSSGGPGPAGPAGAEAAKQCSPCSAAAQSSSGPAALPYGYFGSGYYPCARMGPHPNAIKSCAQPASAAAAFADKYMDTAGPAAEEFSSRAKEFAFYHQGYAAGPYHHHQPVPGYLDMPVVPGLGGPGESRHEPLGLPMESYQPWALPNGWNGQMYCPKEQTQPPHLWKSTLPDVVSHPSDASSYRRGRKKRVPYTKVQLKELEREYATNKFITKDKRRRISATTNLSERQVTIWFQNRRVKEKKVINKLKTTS
Dihydroorotate dehydrogenase (quinone), mitochondrial (Plasmodium falciparum (isolate 3D7)), sequence (Q08210 whole entry, looked up): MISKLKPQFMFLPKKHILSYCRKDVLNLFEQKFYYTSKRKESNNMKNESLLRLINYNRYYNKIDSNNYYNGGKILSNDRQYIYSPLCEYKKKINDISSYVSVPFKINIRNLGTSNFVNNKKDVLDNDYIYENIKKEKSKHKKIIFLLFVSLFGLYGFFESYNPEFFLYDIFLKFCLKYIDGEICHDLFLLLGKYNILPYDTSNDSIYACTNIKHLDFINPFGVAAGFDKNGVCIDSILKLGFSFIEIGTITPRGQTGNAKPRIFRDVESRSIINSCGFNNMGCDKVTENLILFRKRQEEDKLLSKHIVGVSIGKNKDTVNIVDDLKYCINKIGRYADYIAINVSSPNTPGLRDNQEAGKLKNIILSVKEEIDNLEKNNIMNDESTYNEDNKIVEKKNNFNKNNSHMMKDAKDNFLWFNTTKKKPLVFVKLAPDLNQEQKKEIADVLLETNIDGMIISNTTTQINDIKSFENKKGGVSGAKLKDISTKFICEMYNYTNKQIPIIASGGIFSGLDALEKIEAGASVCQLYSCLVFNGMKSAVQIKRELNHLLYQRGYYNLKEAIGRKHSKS
E3 ubiquitin-protein ligase XIAP (Homo sapiens), sequence (P98170 whole entry, looked up): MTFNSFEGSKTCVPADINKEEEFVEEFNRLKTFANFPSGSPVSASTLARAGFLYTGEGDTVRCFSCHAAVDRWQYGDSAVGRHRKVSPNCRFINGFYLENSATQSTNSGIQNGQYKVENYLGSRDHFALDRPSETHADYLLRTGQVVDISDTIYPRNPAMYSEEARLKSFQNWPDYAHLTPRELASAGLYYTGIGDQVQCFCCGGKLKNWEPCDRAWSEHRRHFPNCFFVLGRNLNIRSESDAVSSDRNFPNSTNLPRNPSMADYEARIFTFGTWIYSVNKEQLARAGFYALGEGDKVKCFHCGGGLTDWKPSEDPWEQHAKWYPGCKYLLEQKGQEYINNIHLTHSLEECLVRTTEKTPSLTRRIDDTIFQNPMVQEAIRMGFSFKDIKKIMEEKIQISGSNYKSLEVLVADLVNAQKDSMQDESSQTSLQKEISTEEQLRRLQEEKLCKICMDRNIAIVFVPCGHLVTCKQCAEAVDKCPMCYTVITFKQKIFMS

SMILES: C#CCN(CC1=CCCCC1)[C@H](c1ccccc1Br)[C@@H](O)Cc1ccccc1
- z-score [1]: 1.47
- z-score [2]: -2.52 (inactive)
- z-score [3]: 1.05 (inactive)
- composite z-score [4]: 0.0019 (inactive)
- z-score [5]: 0.236 (inactive)
- z-score [6]: 0.404 (inactive)
- z-score [7]: 0.657 (inactive)
- z-score [8]: 0.406 (inactive)
- z-score [9]: -0.486
- composite z-score [10]: -0.209
- composite z-score [11]: 0.0838 (inactive)
- composite z-score [12]: -0.43
- z-score [13]: 0.47
- z-score [14]: -0.843 (inactive)
- z-score [15]: -0.164 (inactive)
- z-score [16]: -0.155 (inactive)

SMILES: COC(=O)[C@@]1(Cc2ccc(F)cc2)[C@H]2c3cc(C(=O)N4CCCC4)n(Cc4ccc(C)o4)c3C[C@H]2CN1C(=O)c1ccccc1
- z-score [1]: -0.814
- z-score [2]: 0.707 (inactive)
- z-score [3]: -6.17 (inactive)
- composite z-score [4]: -1.04 (inactive)
- z-score [5]: -0.595 (inactive)
- z-score [6]: 0.544 (inactive)
- z-score [7]: -0.201 (inactive)
- z-score [8]: 0.548 (inactive)
- z-score [9]: -5.35
- composite z-score [10]: 0.0623
- composite z-score [11]: 0.205 (inactive)
- composite z-score [12]: 0.705
- z-score [13]: -1.14
- z-score [14]: -4.22 (inactive)
- z-score [15]: -0.289 (inactive)
- z-score [16]: -0.163 (inactive)

SMILES: O=C1O[C@H](c2ccccc2)[C@H](c2ccccc2)N2[C@H]1[C@@H](C(=O)NC[C@H](O)c1ccccc1)[C@]1(C(=O)Nc3ccccc31)[C@H]2c1ccc(OCCO)cc1
- z-score [1]: 0.293
- z-score [2]: 1.3 (inactive)
- z-score [3]: -2.05 (inactive)
- composite z-score [4]: 0.0379 (inactive)
- z-score [5]: 4.04 (inactive)
- z-score [6]: 3.05 (inactive)
- z-score [7]: 0.0797 (inactive)
- z-score [8]: 0.0403 (inactive)
- z-score [9]: -3.16
- composite z-score [10]: -0.0272
- composite z-score [11]: 0.674 (inactive)
- composite z-score [12]: 0.809
- z-score [13]: 0.249
- z-score [14]: -5.01 (inactive)
- z-score [15]: -0.0282 (inactive)
- z-score [16]: 0.177 (inactive)

SMILES: C[C@@]1([C@@H](NC(=O)c2ccccc2)c2ccc(-c3ccccc3)cc2)C[C@H]1C1CCCCC1
- z-score [1]: -1.32
- z-score [2]: 1.14 (inactive)
- z-score [3]: -1.93 (inactive)
- composite z-score [4]: -0.712 (inactive)
- z-score [5]: 1.57 (inactive)
- z-score [6]: 0.0656 (inactive)
- z-score [7]: -1.59 (inactive)
- z-score [8]: -1.17 (inactive)
- z-score [9]: -0.675
- composite z-score [10]: -0.117
- composite z-score [11]: 0.192 (inactive)
- composite z-score [12]: -1.44
- z-score [13]: -0.206
- z-score [14]: -0.0623 (inactive)
- z-score [15]: 0.664 (inactive)
- z-score [16]: -0.296 (inactive)

SMILES: C=CCNC(=O)[C@H]1[C@@H]2C(=O)O[C@@H](c3ccccc3)[C@@H](c3ccccc3)N2[C@@H](c2ccc(OCCO)cc2)[C@]12C(=O)N(C(=O)OCCOC)c1ccccc12
- z-score [1]: -0.732
- z-score [2]: 1.41 (inactive)
- z-score [3]: -0.738 (inactive)
- composite z-score [4]: 1.17 (inactive)
- z-score [5]: 1.11 (inactive)
- z-score [6]: 2.32 (inactive)
- z-score [7]: -0.595 (inactive)
- z-score [8]: -1.27 (inactive)
- z-score [9]: -0.0749
- composite z-score [10]: -0.0969
- composite z-score [11]: 0.95 (inactive)
- composite z-score [12]: 0.846
- z-score [13]: -1.63
- z-score [14]: -4.21 (inactive)
- z-score [15]: -0.105 (inactive)
- z-score [16]: -0.0934 (inactive)

SMILES: O=C1NC(=O)C2C1C=CC(C(O)c1ccccc1)N2Nc1ccc(Cl)cc1Cl (centres undefined)
- z-score [1]: -2.45
- z-score [2]: -17.3 (active)
- z-score [3]: -1.62 (inactive)
- composite z-score [4]: -0.782 (inactive)
- z-score [5]: 1.43 (inactive)
- z-score [6]: -15.4 (active)
- z-score [7]: 0.047 (inactive)
- z-score [8]: -0.224 (inactive)
- z-score [9]: -1.55
- composite z-score [10]: 0.54
- composite z-score [11]: -0.0839 (inactive)
- composite z-score [12]: 0.812
- z-score [13]: 0.416
- z-score [14]: -5.54 (inactive)
- z-score [15]: -0.346 (inactive)
- z-score [16]: -0.621 (inactive)

SMILES: CN1C(=O)[C@]2(Cc3ccccc3)N=C(c3ccc(OCCCO)cc3)O[C@@H]2c2ccccc21
- z-score [1]: -0.635
- z-score [2]: -1.79 (inactive)
- z-score [3]: -2.57 (inactive)
- composite z-score [4]: 0.539 (inactive)
- z-score [5]: 0.814 (inactive)
- z-score [6]: 1.13 (inactive)
- z-score [7]: 0.757 (inactive)
- z-score [8]: 0.0422 (inactive)
- z-score [9]: -2.41
- composite z-score [10]: 0.0617
- composite z-score [11]: 0.97 (inactive)
- composite z-score [12]: 0.818
- z-score [13]: -2.3
- z-score [14]: -4.54 (inactive)
- z-score [15]: -0.276 (inactive)
- z-score [16]: 0.0593 (inactive)

SMILES: NC(=O)[C@@H]1[C@H]2C(=O)O[C@H](c3ccccc3)[C@H](c3ccccc3)N2[C@H](c2ccc(O)cc2)[C@@]12C(=O)Nc1ccc(C#CC3(O)CCCCCC3)cc12
- z-score [1]: -0.0265
- z-score [2]: -1.32 (inactive)
- z-score [3]: 0.475 (inactive)
- composite z-score [4]: -0.387 (inactive)
- z-score [5]: 0.654 (inactive)
- z-score [6]: 0.591 (inactive)
- z-score [7]: -0.84 (inactive)
- z-score [8]: -0.184 (inactive)
- z-score [9]: -0.49
- composite z-score [10]: -0.113
- composite z-score [11]: 0.734 (inactive)
- composite z-score [12]: 0.458
- z-score [13]: 0.907
- z-score [14]: -3.37 (inactive)
- z-score [15]: -0.0527 (inactive)
- z-score [16]: 0.0812 (inactive)

SMILES: COCCCNC(=O)C1N=C(c2ccc(OCCCO)cc2)N(c2ccccc2)O1 (centres undefined)
- z-score [1]: 0.522
- z-score [2]: -0.5 (inactive)
- z-score [3]: -0.441 (inactive)
- composite z-score [4]: 0.0216 (inactive)
- z-score [5]: -1.45 (inactive)
- z-score [6]: 0.254 (inactive)
- z-score [7]: 0.516 (inactive)
- z-score [8]: 1.03 (inactive)
- z-score [9]: 0.694
- composite z-score [10]: 0.819
- composite z-score [11]: 1.84 (inactive)
- composite z-score [12]: 0.779
- z-score [13]: -0.572
- z-score [14]: -2.25 (inactive)
- z-score [15]: -0.0836 (inactive)
- z-score [16]: 0.164 (inactive)

— PubChem BioAssay
